According to PubChem BioAssay (NCATS):
“And” between values parts separate entries of the source, which are not always exact repeats. Equal values may be shown once. Results filed as inconclusive are left out. The source made the active and inactive calls. Unless noted, calls follow the shape of the dose curve; as a rule, active = well fitted curve in the direction sought with a large enough effect; inconclusive = small, poorly fitted or top-dose-only effect, or another doubt; inactive = no such curve, though single readings can be large; an effect the other way counts as inactive or inconclusive.

Experiments:
[1] = Cell Viability - SK-N-SH (AID 435; calls by dose curve;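 also: potency is read from the fitted curve at half-maximal effect; compound exposure lasted 40 h at 37 °C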); conditions: SK-N-SH neuroblastoma cell viability qHTS
Outline: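 CellTiter-Glo ATP luminescence, 20 min RT read; cells pre-plated 5 hr, compound 40 hr at 37 °C, 1500 cells/well, complete medium. Normalized DMSO = 0, 100 uM tamoxifen = 100% inhibition; Hill-fit AC50.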

[2] = Cell Viability - HUV-EC-C (AID 542); conditions: HUV-EC-C endothelial cell viability, qHTS; series mostly up to 92.2 µM; also: % is scaled to controls: 0 for no effect and ±100 for the full control effect; nearly all actives have a fitted effect of over 35% in size
Outline: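 HUV-EC-C normal human vascular endothelial cells, 1000 cells/well, pre-incubated 5 hr at 37 °C, then exposed to compounds for 40 hr at 37 °C in complete medium. Viability measured as intracellular ATP by CellTiter-Glo luminescence; AC50 from Hill fits.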

[3] = Cell Viability - Renal Proximal Tubule (AID 545); conditions: renal proximal tubule cells viability; series mostly up to 91.7 µM;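 also: 0% = DMSO only and -100% = 100 µM tamoxifen; nearly all actives have a fitted effect of over 40% in size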
Outline: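 Rat kidney proximal tubule cells, freshly isolated; 1000 cells/well, 5 hr settle, compound 40 hr 37 °C. CellTiter-Glo 20 min RT, luminescence read. AC50 by standard Hill fit.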

[4] = Cell Viability - LYMP2-011 (AID 969); conditions: LYMP2-011 lymphoblastoid cells viability; series mostly up to 92.2 µM; also: nearly all actives have a fitted effect of over 60% in size; also: potency is read from the fitted curve at half-maximal effect
Outline: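 Human lymphoblastoid cells (2500/well) were plated in complete medium, preincubated 5 hr at 37 C, then exposed to compounds for 24 hr at 37 C. Intracellular ATP was read by CellTiter-Glo luminescence, and AC50 came from Hill-equation concentration-response fits.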

[5] = Cell Viability - LYMP2-013 (AID 970); conditions: LYMP2-013 lymphoblastoid cells viability; series mostly up to 92.2 µM; also: nearly all actives have a fitted effect of over 55% in size; also: potency is read from the fitted curve at half-maximal effect
Outline: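 Human lymphoblastoid cells, 2500/well, were preincubated 5 hr at 37 C, then treated with compounds for 24 hr at 37 C in complete medium. Intracellular ATP was read by CellTiter-Glo luminescence; AC50 from Hill-equation fits of concentration-response data.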

[6] = Cell Viability - LYMP2-021 (AID 974); conditions: LYMP2-021 lymphoblastoid cells viability; series mostly up to 92.2 µM;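 also: compound exposure lasts 24 hours at 37 °C; nearly all actives have a fitted effect of over 55% in size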; also: potency is read from the fitted curve at half-maximal effect
Outline: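 Human lymphoblastoid cells (2500/well) were preincubated 5 hr at 37 C, then exposed to compounds for 24 hr at 37 C in complete medium. Intracellular ATP was read by CellTiter-Glo luminescence; AC50 came from Hill-equation fits of concentration-response data.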

[7] = Cell Viability - LYMP2-023 (AID 975); conditions: LYMP2-023 lymphoblastoid cell viability; series mostly up to 92.2 µM;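 also: cellular ATP measured by luciferase luminescence as viability proxy; plate controls were DMSO only for no effect and 92 µM tetraoctylammonium bromide control for full effect; nearly all actives have a fitted effect of over 55% in size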
Outline: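 Human lymphoblastoid cells (2500/well) were preincubated 5 hr at 37 C, then exposed to compounds for 24 hr at 37 C in complete medium. Cellular ATP was read by CellTiter-Glo luminescence, and AC50 came from Hill-equation fits.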

[8] = Cell Viability - LYMP2-002 (AID 977); conditions: LYMP2-002 lymphoblastoid cell viability, qHTS; series mostly up to 92.2 µM; also: potency is read from the fitted curve at half-maximal effect
Outline: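 Luminescent ATP readout (CellTiter-Glo, 30 min room temperature) after 24 h compound exposure at 37 C of a human lymphoblastoid line, 2500 cells/well. AC50 values derived by standard Hill fitting of qHTS concentration-response data.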

[9] = Cell Viability - LYMP2-010 (AID 981); conditions: LYMP2-010 lymphoblastoid cell viability, qHTS; series mostly up to 92.2 µM; also: nearly all actives have a fitted effect of over 55% in size; also: potency is read from the fitted curve at half-maximal effect
Outline: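 Human lymphoblastoid LYMP2-010 cells (2500/well) were preincubated 5 hr at 37 C, then exposed to compounds for 24 hr at 37 C in complete medium. Intracellular ATP was measured by CellTiter-Glo luminescence after 30 min at room temperature; AC50 from Hill-fitted concentration-response.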

[10] = Cell Viability - LYMP2-020 (AID 986); conditions: series mostly up to 92.2 µM; also: nearly all actives have a fitted effect of over 55% in size; also: potency is read from the fitted curve at half-maximal effect
Outline: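 Human lymphoblastoid cells, 2500/well, were pre-incubated 5 hr at 37 C, then exposed to compounds for 24 hr at 37 C in complete medium. Intracellular ATP was read by CellTiter-Glo luminescence, and AC50 was derived by Hill fitting of concentration-response data.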

[11] = Cell Viability - LYMP1-002 - Assay at 24 hr (AID 993); conditions: LYMP1-002 lymphoblastoid cells viability; series mostly up to 92.2 µM; also: % is scaled to controls: 0 for no effect and ±100 for the full control effect
Outline: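 Human lymphoblastoid LYMP1-002 cells, 2500/well in complete medium, were treated with compounds for 24 h at 37 C; intracellular ATP was read by CellTiter-Glo luminescence. AC50 values came from Hill-equation fits of qHTS concentration-response data.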

[12] = molecular target: Peroxisome proliferator-activated receptor delta (Homo sapiens) (UniProt Q03181); assay: qHTS assay for small molecule agonists of peroxisome proliferator-activated receptor delta signaling (AID 588534; calls by dose curve;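 also: 0% = DMSO basal wells and 100% = positive control agonist at 10 µM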); conditions: HEK293T PPARdelta-UAS-bla, beta-lactamase ratio, 18 h; series mostly up to 76.7 µM
Chain of Peroxisome proliferator-activated receptor delta (Homo sapiens) (Q03181 whole entry, looked up): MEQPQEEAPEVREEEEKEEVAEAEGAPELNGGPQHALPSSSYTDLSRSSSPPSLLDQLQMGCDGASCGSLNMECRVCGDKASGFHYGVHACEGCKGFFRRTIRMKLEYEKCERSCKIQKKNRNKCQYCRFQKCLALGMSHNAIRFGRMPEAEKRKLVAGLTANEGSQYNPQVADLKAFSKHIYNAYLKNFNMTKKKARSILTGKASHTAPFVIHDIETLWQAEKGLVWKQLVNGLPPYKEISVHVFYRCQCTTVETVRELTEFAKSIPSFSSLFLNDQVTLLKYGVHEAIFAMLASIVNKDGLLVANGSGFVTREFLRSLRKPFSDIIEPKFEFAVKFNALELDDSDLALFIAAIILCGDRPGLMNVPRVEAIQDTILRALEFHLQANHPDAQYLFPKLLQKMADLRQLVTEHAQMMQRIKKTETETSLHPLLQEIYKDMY
Outline: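 Cell-based beta-lactamase reporter assay run in agonist mode: cells seeded and incubated 5 hrs at 37 C, compounds added and incubated 18 hrs at 37 C. CCF4 dye fluorescence read after 2 hrs at RT; EC50 and efficacy from Hill fits.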

[13] = molecular target: Retinoic acid receptor RXR-alpha (Homo sapiens) (UniProt P19793); assay: qHTS assay for small molecule antagonists of retinoid X receptor alpha signaling (AID 588546; active = well fitted inhibition curve with a large enough effect in the signal ratio, with a control signal flat, not every such curve was filed as active; the % refers to the signal ratio;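 also: cells stimulated with 9-cis-retinoic acid as agonist; % is scaled to controls: 0 for no effect and ±100 for the full control effect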); conditions: HEK293T RXRa-UAS-bla, beta-lactamase ratio, antagonist mode
Chain of Retinoic acid receptor RXR-alpha (Homo sapiens) (P19793 whole entry, looked up): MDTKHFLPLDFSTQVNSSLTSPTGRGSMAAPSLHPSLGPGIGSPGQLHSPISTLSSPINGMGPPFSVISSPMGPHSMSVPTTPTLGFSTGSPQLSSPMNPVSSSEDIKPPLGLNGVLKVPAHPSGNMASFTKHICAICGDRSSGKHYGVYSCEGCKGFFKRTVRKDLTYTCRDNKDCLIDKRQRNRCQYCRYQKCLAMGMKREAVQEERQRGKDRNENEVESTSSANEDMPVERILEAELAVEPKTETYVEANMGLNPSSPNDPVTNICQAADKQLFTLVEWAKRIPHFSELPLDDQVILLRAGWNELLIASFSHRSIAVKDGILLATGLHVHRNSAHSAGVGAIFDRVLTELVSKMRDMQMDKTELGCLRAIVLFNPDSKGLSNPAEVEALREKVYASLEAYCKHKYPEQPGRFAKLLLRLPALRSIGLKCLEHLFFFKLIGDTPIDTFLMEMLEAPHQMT
Outline: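 Beta-lactamase reporter inhibition, read as CCF4 fluorescence ratio (ex 405, em 460/530 nm) after 2 h at RT. HEK293T UAS-bla cells, 2500/well, were stimulated with 9-cis-RA at 500 or 100 nM final alongside test compound for 18 h at 37 C.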

[14] = qHTS assay for small molecule activators of the nuclear factor-kappa B (NF-kB) signaling pathway (AID 651749; active = well fitted activation curve with a large enough effect in the signal ratio; the % refers to the signal ratio; also: % of control where 0% means no effect); conditions: NF-kB-bla ME-180 cells, beta-lactamase FRET ratio, 16 h; active compounds read high
Outline: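 ME-180 cells stably carrying a beta-lactamase reporter under an NF-kB response element were exposed to compound or DMSO vehicle for 16 hr at 37C, 5% CO2. Pathway activation was read by FRET, since reporter expression disrupts FRET.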

[15] = qHTS assay for small molecule antagonists of the retinoid-related orphan receptor gamma (ROR-gamma) signaling pathway - cell viability counter screen (AID 720652; active = well fitted curve in the direction sought with a large enough effect in the repeat runs; an effect the other way counts as inactive or inconclusive;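 also: compound exposure lasted 16 hr before ATP read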; also: potency is read from the fitted curve at half-maximal effect); conditions: RORgamma reporter cell line viability counter screen; series mostly up to 92.2 µM
Outline: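 Counter screen in CHO cells carrying TET-inducible ROR-gamma and an ROR response element-luciferase reporter; cells plated 5 hr, compound pinned, doxycycline added, then 16 hr at 37 C. Viability read as intracellular ATP by CellTiter-Glo luminescence.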

[16] = molecular target: Nuclear receptor subfamily 1 group I member 2 (Rattus norvegicus) (UniProt Q9R1A7); assay: qHTS assay for small molecule activators of the rat pregnane X receptor (rPXR) signaling pathway (AID 651751; call rule not given here; also: 0% is about no effect); conditions: rPXR reporter cells, luciferase (One-Glo), 24 h
Chain of Nuclear receptor subfamily 1 group I member 2 (Rattus norvegicus) (Q9R1A7 whole entry, looked up): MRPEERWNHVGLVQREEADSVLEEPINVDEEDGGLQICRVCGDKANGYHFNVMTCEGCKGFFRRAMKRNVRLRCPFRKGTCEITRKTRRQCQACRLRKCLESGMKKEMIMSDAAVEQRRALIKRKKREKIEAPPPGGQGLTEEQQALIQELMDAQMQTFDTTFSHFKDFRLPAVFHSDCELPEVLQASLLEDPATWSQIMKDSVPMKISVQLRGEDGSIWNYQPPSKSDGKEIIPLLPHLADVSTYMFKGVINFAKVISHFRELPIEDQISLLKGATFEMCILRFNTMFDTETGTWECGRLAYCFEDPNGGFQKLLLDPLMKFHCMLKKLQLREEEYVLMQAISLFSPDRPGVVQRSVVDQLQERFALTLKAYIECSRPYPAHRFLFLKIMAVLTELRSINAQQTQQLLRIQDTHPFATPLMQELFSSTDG

[17] = qHTS assay for small molecule activators of the human pregnane X receptor (PXR) signaling pathway (AID 720659; call rule not given here; also: 0% is about no effect); conditions: DPX-2 HepG2 CYP3A4-luciferase, 24 h; series mostly up to 92.3 µM
[18] = Cell Viability - LYMP2-005 (AID 967); conditions: LYMP2-005 lymphoblastoid cell viability; series mostly up to 92.2 µM;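 also: plate controls were DMSO only for no effect and 92 µM tetraoctylammonium bromide control for full effect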
Outline: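 Steps: seed 2500 LYMP2-005 cells/well, incubate 5 h at 37 C, add compound, incubate 24 h at 37 C, add CellTiter-Glo, wait 30 min at RT, read luminescence. Concentration-response data fitted to Hill equation for AC50.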

[19] = Cell Viability - LYMP2-015 (AID 971); conditions: LYMP2-015 lymphoblastoid cell viability; series mostly up to 92.2 µM; also: nearly all actives have a fitted effect of over 55% in size; also: potency is read from the fitted curve at half-maximal effect
Outline: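 Human lymphoblastoid cells (2500/well) in complete medium were preincubated 5 hr at 37 C, then compound-treated 24 hr at 37 C. Intracellular ATP was read by CellTiter-Glo luminescence after 30 min at room temperature; AC50 came from Hill-equation concentration-response fits.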

[20] = qHTS assay for small molecule agonists of the antioxidant response element (ARE) signaling pathway (AID 651741; active = well fitted activation curve with a large enough effect in the signal ratio; the % refers to the signal ratio; also: potency is read from the fitted curve at half-maximal effect; as to activation: % of control where 0% means no effect); conditions: HepG2 ARE-bla reporter, beta-lactamase FRET ratio, 16 h; series mostly up to 96 µM
Outline: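 ARE-bla HepG2 cells (beta-lactamase reporter under ARE control) were plated at 2,000 cells/well, preincubated 5 h at 37 C/5% CO2, then treated with DMSO-dissolved compounds for 16 h at 37 C; LiveBLAzer B/G FRET substrate added, fluorescence read after 2 h at room temperature.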

CCCCC(=O)Cl
inactive: Potency [1] > 92 µM | Potency [2] | outcome [3] | Potency [4] | Potency [5] | Potency [6] | Potency [7] | Potency [8] | Potency [9] | Potency [10] | Potency [11] | outcome [12] | max response [13] -9.41% | activation [14] -1.31% | Potency [15] | max response [16] 6.67% | outcome [17]

CCCCCCCCCCCOC(=O)c1ccccc1C(=O)OCCCCCCCCCCC
inactive: Potency [1] > 92 µM | outcome [3] | Potency [18] | Potency [4] | Potency [5] | Potency [19] | Potency [7] | Potency [8] | Potency [9] | Potency [10] | Potency [11] | outcome [12] | max response [13] -3.34% | Potency [20] | activation [14] -0.4% | Potency [15] | max response [16] 1.44%

Nc1ccc(Cc2ccc(N)c(Cl)c2)cc1Cl
inactive: Potency [1] > 92 µM | Potency [4] | Potency [19] | Potency [8] | Potency [9] | Potency [10] | Potency [11] | max response [13] -29.3% | Potency [15]

O=[N+]([O-])/C=C/c1ccccc1
active: Potency [4] 50.1 µM | Potency [5] 50.1 µM | Potency [19] 39.8 µM | Potency [6] 39.8 µM | Potency [8] 39.8 µM | Potency [9] 50.1 µM | Potency [10] 50.1 µM | Potency [15] 37.6 µM
inactive: Potency [18] | Potency [11] | outcome [12] | max response [13] -0.636% | activation [14] -0.835%

CC(C)[N+](=O)[O-]
inactive: Potency [1] > 92 µM | Potency [2] | Potency [18] | Potency [4] | Potency [19] | Potency [6] | Potency [7] | Potency [8] | Potency [9] | Potency [10] | Potency [11] | max response [13] 14.3% | Potency [20] | activation [14] -0.258% | max response [16] 1.27% | outcome [17]

O=[N+]([O-])c1c(Cl)c(Cl)c(Cl)c(Cl)c1Cl
inactive: Potency [1] > 92 µM | Potency [2] | outcome [3] | Potency [18] | Potency [19] | Potency [6] | Potency [8] | Potency [11] | outcome [12] | activation [14] -2.45% and -1.33% | max response [16] -3.78% and 1.81% | outcome [17]
active: Potency [20] 37.6 µM and 24.3 µM

CN(C)c1ccc(N(C)C)cc1
inactive: outcome [3] | max response [13] 17.1% | activation [14] 0.946% | outcome [17]
active: Potency [9] 50.1 µM | Potency [20] 42.2 µM

O=C(O)C(Br)CBr (configuration not stated)
active: Potency [20] 42.2 µM
inactive: Potency [1] > 92 µM | Potency [2] | Potency [4] | Potency [5] | Potency [19] | Potency [6] | Potency [7] | Potency [9] | Potency [10] | Potency [11] | outcome [12] | activation [14] 1.48% | Potency [15] | max response [16] -3.61% | outcome [17]
